Experimental findings from PubChem BioAssay (EPA / NIEHS) are described below.

Read-out in assay [1]: TIMP metallopeptidase inhibitor 2 (TIMP2), TIMP2 (gene 7077)
The assay is described as follows: BSK_KF3CT_TIMP2: BioMAP Diversity Plus: KF3CT Assay for TIMP metallopeptidase inhibitor 2 (TIMP2) Biomarker Activity (AID 2283071). To be noted: primary human keratinocytes with fibroblasts; actives raise or lower the signal. The method in brief: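 TIMP-2 measured by ELISA at 24 h in human keratinocyte/fibroblast primary co-cultures exposed to chemicals. Both increases and decreases were fitted against DMSO. Parallel cultures were stained with SRB for total protein as an overt-cytotoxicity check.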

Read-out in assay [2]: Transforming growth factor beta 1 (TGFb1), TGFB1 (gene 7040)
The assay is described as follows: BSK_KF3CT_TGFb1: BioMAP Diversity Plus: KF3CT Assay for Transforming growth factor beta 1 (TGFb1) Biomarker Activity (AID 2283072). The settings on record: primary human keratinocytes with fibroblasts; actives raise or lower the signal. The procedure, abridged: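 ELISA quantifies TGF-b1 at 24 h post-dose in a primary human skin co-culture of keratinocytes and fibroblasts, with gain or loss judged against DMSO. Parallel SRB total-protein staining flags overt cytotoxicity.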

Read-out in assay [3]: C-C motif chemokine 2 (Homo sapiens) (UniProt P13500)
The assay is described as follows: BSK_KF3CT_MCP1: BioMAP Diversity Plus: KF3CT Assay for Monocyte Chemoattractant Protein 1 (MCP1/CCL2) Biomarker Activity (AID 2283073). The settings on record: primary human keratinocytes with fibroblasts; actives raise or lower the signal. The procedure, abridged:
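Human keratinocyte–foreskin fibroblast co-culture; MCP-1 measured by ELISA 24 h after dosing. Bidirectional fit vs DMSO; cytotoxicity tracked by SRB total protein in parallel cultures.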

Read-out in assay [4]: Matrix Metallopeptidase 9 (MMP9), MMP9 (gene 4318)
Put plainly: BSK_KF3CT_MMP9: BioMAP Diversity Plus: KF3CT Assay for Matrix Metallopeptidase 9 (MMP9) Biomarker Activity (AID 2283074). To be noted: primary human keratinocytes with fibroblasts; actives raise or lower the signal. The procedure, abridged: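 Values come from bidirectional fitting relative to DMSO of MMP-9 levels, which were measured by ELISA. Measurements were taken 24 h after chemical dosing of a keratinocyte and foreskin fibroblast co-culture.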

Read-out in assay [5]: urokinase plasminogen activator (uPA), PLAU (gene 5328)
The assay is described as follows: BSK_KF3CT_uPA: BioMAP Diversity Plus: KF3CT Assay for urokinase plasminogen activator (uPA) Biomarker Activity (AID 2283075). The settings on record: primary human keratinocytes with fibroblasts; actives raise or lower the signal. The method in brief:
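Values derive from bidirectional fitting against DMSO controls. Keratinocyte/foreskin fibroblast co-cultures received chemical; 24 h later uPA was detected by ELISA, with SRB total-protein staining in parallel wells for overt cytotoxicity.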

Read-out in assay [6]: CD40, CD40 (gene 958)
The assay is described as follows: BSK_LPS_CD40: BioMAP Diversity Plus: LPS Assay for CD40 Biomarker Activity (AID 2283076). To be noted: primary human HUVEC with PBMC; actives raise or lower the signal. The method in brief: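 HUVEC plus PBMC co-culture stimulated with LPS; CD40 quantified by ELISA 24 h after compound dosing. Fitting was bidirectional relative to DMSO. SRB staining of parallel cultures flagged overt cytotoxicity.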

Read-out in assay [7]: E-selectin (Homo sapiens) (UniProt P16581)
The assay is described as follows: BSK_LPS_Eselectin: BioMAP Diversity Plus: LPS Assay for Eselectin Biomarker Activity (AID 2283077). To be noted: primary human HUVEC with PBMC; actives raise or lower the signal. The method in brief: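 Human umbilical vein endothelial cells co-cultured with PBMC under LPS stimulation; cell-surface E-selectin measured by ELISA 24 h after dosing. Change in either direction versus DMSO, with SRB total-protein staining in parallel cultures for cytotoxicity.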

Read-out in assay [8]: Interleukin-8 (IL8), CXCL8 (gene 3576)
Put plainly: BSK_LPS_IL8: BioMAP Diversity Plus: LPS Assay for Interleukin-8 (IL8) Biomarker Activity (AID 2283078). To be noted: primary human HUVEC with PBMC; actives raise or lower the signal. The method in brief: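 Human umbilical vein endothelial cells co-cultured with PBMC, LPS-stimulated, exposed to compound for 24 h. IL-8 quantified by ELISA; fitted in both directions against DMSO, with SRB total-protein staining of parallel cultures for cytotoxicity.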

Assay [9] in a line: BSK_LPS_SRB: Viability Assessment in the BioMAP Diversity Plus: LPS Assay (AID 2283079).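 Also: total protein by sulforhodamine B absorbance as a cytotoxicity measure; measured one day after compound addition; fitted in both directions against DMSO so loss or gain of signal counts.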 The settings on record: primary human HUVEC with PBMC. The method in brief: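 Co-culture of human umbilical vein endothelial cells and PBMC, read 24 h after dosing. Total protein by 0.1% SRB staining after 10% TCA fixation, absorbance at 560 nm; bidirectional fit against DMSO.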
Read-out in assay [10]: Interleukin-1 alpha (IL1a), IL1A (gene 3552)
The assay is described as follows: BSK_LPS_IL1a: BioMAP Diversity Plus: LPS Assay for Interleukin-1 alpha (IL1a) Biomarker Activity (AID 2283080). To be noted: primary human HUVEC with PBMC; actives raise or lower the signal. The procedure, abridged: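 Human umbilical vein endothelial cells co-cultured with PBMC and stimulated with LPS; IL-1a measured by ELISA 24 h after dosing. Bidirectional fitting against DMSO; cytotoxicity checked by SRB staining in parallel cultures.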

Read-out in assay [11]: Monocyte Chemoattractant Protein-1 (MCP1), CCL2 (gene 6347)
The assay is described as follows: BSK_LPS_MCP1: BioMAP Diversity Plus: LPS Assay for Monocyte Chemoattractant Protein-1 (MCP1) Biomarker Activity (AID 2283081). To be noted: primary human HUVEC with PBMC; actives raise or lower the signal. The procedure, abridged: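 Human umbilical vein endothelial cells co-cultured with PBMC, LPS-stimulated; secreted MCP-1 measured by ELISA 24 h after compound addition. Bidirectional curve fitting against DMSO baseline; SRB total-protein staining in parallel cultures for cytotoxicity.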

The nature of assay [12]: BSK_LPS_PGE2: BioMAP Diversity Plus: LPS Assay for Prostaglandin E2 (PGE2) Biomarker Activity (AID 2283082). To be noted: primary human HUVEC with PBMC; actives raise or lower the signal. The method in brief: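 PGE2 release measured by ELISA in an LPS-activated co-culture of human umbilical vein endothelial cells and peripheral blood mononuclear cells, read at 24 h post-dosing. DMSO served as baseline for bidirectional curve fitting.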

Read-out in assay [13]: Macrophage colony-stimulating factor (MCSF), CSF1 (gene 1435)
Put plainly: BSK_LPS_MCSF: BioMAP Diversity Plus: LPS Assay for Macrophage colony-stimulating factor (MCSF) Biomarker Activity (AID 2283083). The settings on record: primary human HUVEC with PBMC; actives raise or lower the signal. The method in brief: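 HUVEC–PBMC co-culture, M-CSF measured by ELISA 24 h after chemical dosing. Fitted in both directions relative to DMSO as negative control; overt cytotoxicity assessed by SRB total-protein staining in parallel cultures.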

Read-out in assay [14]: Tissue Factor, F3 (gene 2152)
Put plainly: BSK_LPS_TissueFactor: BioMAP Diversity Plus: LPS Assay for Tissue Factor Biomarker Activity (AID 2283084). The settings on record: primary human HUVEC with PBMC; actives raise or lower the signal. The procedure, abridged: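 Human umbilical vein endothelial cells co-cultured with PBMC were dosed with compound. Cell-surface CD142 was measured by ELISA 24 h later. Activity was fitted bidirectionally against DMSO, with SRB total-protein staining in parallel cultures for cytotoxicity.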

Read-out in assay [15]: Tumor necrosis factor (Homo sapiens) (UniProt P01375)
The assay is described as follows: BSK_LPS_TNFa: BioMAP Diversity Plus: LPS Assay for Tumour Necrosis Factor alpha (TNFa) Biomarker Activity (AID 2283085).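 As to AC50: TNFa protein level quantified by ELISA in the co-culture.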 The settings on record: primary human HUVEC with PBMC; actives raise or lower the signal. The procedure, abridged: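 TNFa was quantified by ELISA in LPS-activated co-cultures of human endothelial cells and PBMC, 24 h post-dosing. Both increases and decreases versus DMSO were fitted.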

Read-out in assay [16]: Vascular cell adhesion molecule 1 (VCAM1), VCAM1 (gene 7412)
The assay is described as follows: BSK_LPS_VCAM1: BioMAP Diversity Plus: LPS Assay for Vascular cell adhesion molecule 1 (VCAM1) Biomarker Activity (AID 2283086). To be noted: primary human HUVEC with PBMC; actives raise or lower the signal. The procedure, abridged:
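VCAM-1 quantified by ELISA in an LPS-activated co-culture of human endothelial cells and peripheral blood mononuclear cells, read 24 h post-treatment. Fitted in both directions versus DMSO; parallel SRB staining flags overt cytotoxicity.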

Read-out in a further assay: CD38, CD38 (gene 952)
The assay is described as follows: BSK_SAg_CD38: BioMAP Diversity Plus: SAg Assay for CD38 Biomarker Activity (AID 2283087). To be noted: primary human HUVEC with PBMC; actives raise or lower the signal. The procedure, abridged:
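CD38 quantified by ELISA (fluorescence) in a superantigen-activated endothelial cell–PBMC co-culture at 24 h post-dose. Activity fitted in both directions relative to DMSO; parallel SRB and Alamar Blue cytotoxicity read-outs.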

Read-out in assay [17]: CD40, CD40 (gene 958)
Put plainly: BSK_SAg_CD40: BioMAP Diversity Plus: SAg Assay for CD40 Biomarker Activity (AID 2283088). The settings on record: primary human HUVEC with PBMC; actives raise or lower the signal. The method in brief:
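HUVEC plus PBMC co-culture, superantigen-activated, with CD40 read by ELISA 24 h after dosing. Curves fitted in both directions against DMSO. Overt cytotoxicity checked by parallel SRB total-protein staining.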

Read-out in a further assay: CD69, CD69 (gene 969)
Put plainly: BSK_SAg_CD69: BioMAP Diversity Plus: SAg Assay for CD69 Biomarker Activity (AID 2283089). The settings on record: primary human HUVEC with PBMC; actives raise or lower the signal. The procedure, abridged:
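Endothelial/PBMC co-culture; chemical added; 24 h incubation; CD69 ELISA with fluorescence detection; bidirectional fit vs DMSO.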

Read-out in assay [18]: Monocyte Chemoattractant Protein-1 (MCP1), CCL2 (gene 6347)
The assay is described as follows: BSK_SAg_MCP1: BioMAP Diversity Plus: SAg Assay for Monocyte Chemoattractant Protein-1 (MCP1) Biomarker Activity (AID 2283090). The settings on record: primary human HUVEC with PBMC; actives raise or lower the signal. The method in brief: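 Values derive from bidirectional fitting of ELISA-measured MCP1 against DMSO controls. Readings were taken 24 h after dosing human vascular endothelial cells co-cultured with peripheral blood mononuclear cells under superantigen stimulation.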

The source made the active and inactive calls. The calls were made as follows: active = hit-call score of the fitted dose curve at least 0.9, where 1 is the maximum; inactive = score below 0.9.

E-selectin (Homo sapiens), sequence (P16581 whole entry, looked up): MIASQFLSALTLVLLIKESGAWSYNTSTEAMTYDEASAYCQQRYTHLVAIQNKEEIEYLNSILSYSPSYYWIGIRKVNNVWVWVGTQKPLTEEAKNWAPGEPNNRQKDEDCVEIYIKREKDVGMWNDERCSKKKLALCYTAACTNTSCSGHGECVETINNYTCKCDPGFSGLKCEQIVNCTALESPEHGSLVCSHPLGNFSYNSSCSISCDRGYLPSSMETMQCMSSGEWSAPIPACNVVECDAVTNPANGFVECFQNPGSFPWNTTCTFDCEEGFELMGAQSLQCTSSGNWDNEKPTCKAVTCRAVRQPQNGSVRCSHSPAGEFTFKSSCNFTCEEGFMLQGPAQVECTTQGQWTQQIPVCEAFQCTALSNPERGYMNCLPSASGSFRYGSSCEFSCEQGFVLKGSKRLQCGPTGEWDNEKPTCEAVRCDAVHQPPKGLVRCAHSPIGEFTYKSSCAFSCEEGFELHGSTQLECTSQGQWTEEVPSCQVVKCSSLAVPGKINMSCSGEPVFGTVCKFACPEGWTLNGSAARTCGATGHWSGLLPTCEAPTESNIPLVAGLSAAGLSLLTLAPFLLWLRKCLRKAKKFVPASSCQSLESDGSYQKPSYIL
Tumor necrosis factor (Homo sapiens), sequence (P01375 whole entry, looked up): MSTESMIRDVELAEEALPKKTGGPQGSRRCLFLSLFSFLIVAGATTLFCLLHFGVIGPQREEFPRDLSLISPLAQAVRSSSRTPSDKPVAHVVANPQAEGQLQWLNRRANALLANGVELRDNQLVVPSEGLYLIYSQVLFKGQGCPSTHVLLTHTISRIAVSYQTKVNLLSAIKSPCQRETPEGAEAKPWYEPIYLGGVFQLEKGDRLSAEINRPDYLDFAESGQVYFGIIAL

For `CC(C)N(C(=O)COc1nnc(C(F)(F)F)s1)c1ccc(F)cc1`, the outcome in [1] is “inactive”; in assay [2] it was “inactive”; in [3], “inactive”; in assay [4] it was “inactive”; in assay [5] it was “inactive”; with CD40, CD40 (gene 958) [6] it was “inactive”. Moreover, the outcome in assay [7], in [8], in assay [9], in assay [10], in assay [11] and in assay [12] was inactive. Besides, the outcome in [13] was “inactive”; in assay [14] it was “inactive”; in [16], “inactive”; in the assay with CD38, CD38 (gene 952), “inactive”; with CD40, CD40 (gene 958) [17] it was “inactive”; in the assay with CD69, CD69 (gene 969) it was “inactive”. For the same compound, the result in [18] was inactive. For the same compound, the AC50 (in general, the concentration giving half of the maximal activity seen) in assay [15] was 12.6 µM (active).

As to `O=C1c2ccccc2C(=O)N1SC(Cl)(Cl)Cl`, the outcome in assay [1] was “inactive”; in [2], “inactive”; in assay [3], “inactive”; in assay [4], “inactive”; in [5], “inactive”; in the assay with CD40, CD40 (gene 958) [6], “inactive”. The outcome in assay [7], in assay [8], in [10], in assay [11], in assay [12] and in [13] was inactive. Also, the outcome is “inactive” in assay [14]; “inactive” in assay [16]; “inactive” in the assay with CD38, CD38 (gene 952); “inactive” with CD40, CD40 (gene 958) [17]; “inactive” in the assay with CD69, CD69 (gene 969); “inactive” in [18]. For the same compound, the values for the half-maximal activity concentration (AC50) in assay [9] and in assay [15] were 0.303 µM (active) and 32 µM (active), respectively.

On to `C#CCN1C(=O)COc2cc(F)c(N3C(=O)C4=C(CCCC4)C3=O)cc21`, for which the outcome in assay [2] is “inactive”; in assay [3], “inactive”; in [4], “inactive”; in assay [5] it was “inactive”; with CD40, CD40 (gene 958) [6], “inactive”; in [7] it was “inactive”. Also, the result in assay [8], in [9], in assay [10], in [11], in assay [12] and in assay [13] was inactive. In addition, the outcome in assay [14] was “inactive”; in [15] it was “inactive”; in [16], “inactive”; with CD40, CD40 (gene 958) [17], “inactive”; with CD69, CD69 (gene 969), “inactive”; in [18], “inactive”. Moreover, the concentration at half-maximal activity (AC50) with CD38, CD38 (gene 952) was 14.2 µM (active).
